Abeta yeast res: A-beta toxicity reversal in yeast. yeast expressing A-beta42, growth rescue, OD600, 48 h; response scale: 0% DMSO, 100% iron-clioquinol control. Potency, µM (titrated, usually from 46.1 µM), usual class: activators. actives 0.063% (n = 410,000); further: potency means the concentration at half of the fitted maximal effect; nearly all actives have a fitted effect of over 55% in size
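Yeast A-beta toxicity model in growth medium with pinned compounds, 48 h at 30 C; growth read as absorbance at 600 nm. Normalized to FeCl3/clioquinol equimolar mix (positive) and DMSO (negative).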
aSyn rescue: rescues yeast growth from alpha-synuclein toxicity; Potency, µM (highest dose often 46.1 µM), for inactives: at the highest dose growth rescue (activation), actives largely listed as activators; Yeast expressing alpha-synuclein, growth rescue, BacTiter-Glo, 24 h; actives 0.14% (n = 370,000); further: potency means the concentration at half of the fitted maximal effect; % of control where 0% means no effect; nearly all actives have a fitted effect of over 65% in size
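Readout is rescue of growth in alpha-synuclein-expressing yeast, so inhibitors of toxicity appear as activators. Growth after 24 hr at 30 deg C in galactose medium is quantified by luminescence.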
FUS yeast rescue: suppressors of FUS proteinopathy in yeast. S. cerevisiae FUS-expressing, growth rescue, OD600, 24 h. Potency, µM (series often up to 76.6 µM), actives largely listed as activators. actives 0.24% (n = 390,000). AID 1347120;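 further: potency means the concentration at half of the fitted maximal effect; plate controls were DMSO vehicle for no effect and reference control for full effect; nearly all actives have a fitted effect of over 55% in size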
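Cultures pregrown in 2.5% raffinose medium are shifted to minimal medium containing 2% galactose to express toxic FUS. Compounds are tested at several concentrations. After 24hr at 30C, growth is quantified at 600 nm absorbance.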
CCT modulator: changes cytosolic chaperonin activity. purified chaperonin ATPase assay, HTRF ADP detection, 30 min. activity change, % (no concentration beside the values), hits read low. actives 0.3% (n = 360,000); in the data active means activity change below about -30%; further: on the % scale 0 is the no-effect control and ±100 the full control effect
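Enzyme 40 or 20 nM (batch-dependent) in Tris pH 7.4/KCl/MgCl2/DTT; cpd 76 uM single point; ATP 10 uM; 30 min 37 °C; Transcreener ADP HTRF detection, 30 min RT; ratio 665/615.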
MmCpn inh: M. maripaludis TRiC chaperonin inhibition; purified Mm-Cpn ATPase, ADP Transcreener TR-FRET; actives 0.031% (n = 330,000); Potency, µM (highest dose often 76.9 µM), for inactives: at the top dose activity, negative = inhibition, usual class: inhibitors; further: potency means the concentration at half of the fitted maximal effect; on the % scale 0 is the no-effect control and ±100 the full control effect; nearly all actives have a fitted effect of over 80% in size
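25 nM Mm-CPN + cpd, 10 min 37°C; + 10 uM ATP, 30 min 37°C; buffer 30 mM Tris pH 7.4, 100 mM KCl, 5 mM MgCl2, 1 mM DTT; Transcreener ADP HTRF detection 30 min RT.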
TDP43 rescue: inhibitors of TDP-43 toxicity in yeast; actives 1.8% (n = 410,000); AID 652104; Potency, µM (series often up to 46.1 µM), inactives show top-dose growth rescue (activation), hits mostly activators; TDP-43 expressing yeast growth rescue, BacTiter-Glo, 24 h; further: potency means the concentration at half of the fitted maximal effect; % of control where 0% means no effect; nearly all actives have a fitted effect of over 50% in size
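Readout is BacTiter-Glo luminescence of cell growth, so inhibitors register as activators. TDP-43-expressing yeast at OD600=0.02 in galactose medium, after raffinose pregrowth to mid-log, were incubated with compound for 24 hr at 30 deg C.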
Starred values were filed as active, the others as inactive; i = inactive; ? = inconclusive; . = no result shown; [ ] = remark or other dose. Hits are enriched below; roughly 2.3% of the tested compounds scored in any of these assays. Unless noted, the call rests on the fitted dose curve; in most records, active means well fitted curve in the direction sought with a large enough effect; inconclusive means small, poorly fitted or top-dose-only effect, or another doubt; inactive means no such curve, though single readings can be large; an effect the other way counts as inactive or inconclusive.

SMILES	Abeta yeast res	aSyn rescue	FUS yeast rescue	CCT modulator	MmCpn inh	TDP43 rescue
Cc1cc(C(=O)OCC(=O)Nc2ccccc2Br)c(C)o1	i	-2%	i	-53*	1%	-21%
C=CCNC(=S)N/N=C/c1ccc(C(C)(C)C)cc1	7.9µM*	1%	i	1	-7%	-5%[0.397 µM]
O=C1Nc2ccccc2C(=O)C1(Cl)Cc1ccccc1 (configuration not stated)	i	-52%	i	0	2%	35µM*
O=C(CSc1ncc(-c2ccccc2)[nH]1)Nc1cccc(Br)c1	i	.	i	.	.	23%
CCCCOc1ccc(CNC(=O)c2cnc3sc(N4CCCC4)nn3c2=O)cc1	i	.	i	.	.	8%
CCn1c(=O)c2cc(C(=O)Nc3cccc(C(F)(F)F)c3)sc2c2ccccc21	i	.	i	.	.	4%
CCC(C)(C)n1nnnc1C(c1ccc(O)c(OC)c1)N1CCN(c2nc3ccccc3s2)CC1 (configuration not stated)	i	-11%	i	-2	1%	20µM*
Cn1c(-c2ccccc2)cc2c3no[n+]([O-])c3ccc21	i	11%	i	-2	-4%	3.5µM*
O=C(NCc1ccccc1)OC1CC2CC1[C@H]1CCCCN1C2 (some centres not stated)	.	.	i	.	.	.
O=C1N/C(=N\N=C\c2ccc3ncccc3c2)SC1Cc1ccc(SC(F)F)cc1 (configuration not stated)	i	-2%	i	-3	1%	1%
CN(N=O)c1ccc2c(c1)Cc1ccccc1-2	.	11%	.	.	.	.
COc1ccccc1-c1noc2ncnc(Nc3ccccc3C)c12	i	-2%	i	0	1%	?
Nc1ccc2nc(-c3cccc(-c4nc5ccc(N)cc5[nH]4)c3)[nH]c2c1	?	2%	i	0	-8%	14µM*
COc1ccccc1OCc1ccc(C(=O)N2CCCCC2)o1	i	1%	i	0	-2%	9%
CCC[C@H]1[C@@H](N(C)CC2CCCCC2)CC[C@@]23CCCN2C(=O)CCC[C@@H]13	.	.	i	.	.	.
COc1cccc(C(=O)/C=C/c2ccc(OCC#N)c(OC)c2)c1	i	?	i	-2	1%	20µM*
N#Cc1ccc(Nc2nc(-c3ccccc3)cs2)cc1	i	0%	i	-1	.	3.2µM*
COCCCNC(=O)C[C@H]1C[C@@]2(C(=O)OC)C(=C[C@H](C3CCCC3)O[C@@H]2C)N(Cc2ccco2)C1=O	.	.	i	.	.	.
CCOc1ccc(CCNC(=O)c2cc3sccc3n2Cc2ccccc2)cc1OCC	.	.	i	.	.	.
CC(=O)Nc1cccc(-c2nnc(SCC(=O)c3cc([N+](=O)[O-])ccc3Cl)o2)c1	i	0%	13µM*	.	.	1%
Cc1cc(OC(C)C(=O)N(Cc2ccco2)Cc2ccco2)cc(C)c1Cl (configuration not stated)	i	.	i	.	.	-2%
COc1ccc([N+](=O)[O-])cc1NC(=O)C1(c2ccc(OC)c(OC)c2)CCOCC1	i	-3%	i	-93*	2%	-18%[9.22 µM]
COc1ccc(NS(=O)(=O)c2ccc(SC)cc2)cc1	i	-10%	10µM*	-1	-1%	12%
CCOC(=O)c1cccc(C2=CC(=O)C[C@H](c3ccc(OC)c(OC)c3)C2)c1	i	1%	?	1	0%	22µM*
O=C(Nc1ccccc1N1CCN(C(=O)c2ccc(Cl)cc2)CC1)c1ccc2c(c1)OCO2	i	.	?	2	-10%	6.3µM*
CC(=O)c1ccc(-c2cnc3c(NC=O)cc(-c4ccccc4Oc4ccccc4)cn23)cc1	i	11%	25µM*	-4	.	?
Cc1ccc(-c2c(C(=O)N(C)Cc3ccccc3)oc(=O)c3ccccc23)cc1	i	0%	?	2	2%	13µM*
O=C(Nc1ccccc1N1CCN(C(=O)c2ccc(Cl)cc2)CC1)c1cccc(F)c1	i	-7%	i	-1	0%	?
CCOC(=O)C(C)Sc1nnc2cc(C)c3ccccc3n12 (configuration not stated)	i	.	i	.	.	0%
